The results in this text go back to PubChem BioAssay (NCI).

About 83,000 compounds went through this panel and 20% of them were active in at least one assay; those are over-represented in the sample as a whole.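 Step 1: grow cells in 96-well plates. Step 2: add test compound at a single concentration. Step 3: incubate 48 h. Step 4: record percent growth.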 Values without a mark were called inactive. The source made the active and inactive calls.

The assay deals with NCI/ADR-RES ovarian. As to the kind of experiment: NCI-60 one-dose screen, 48 h (100 = growth as untreated, 0 = no growth, -100 = all killed). As to conditions: 10 µM. As for the experimental part: Growth inhibition of the NCI/ADR-RES human […] tumor cell line is measured as a screen for anti-cancer activity. Cells are grown in 96 well plates and exposed to the test compound for 48 hours. Compounds are tested at a single concentration, which is 10^-5 M for most compounds. The reported endpoint is percent growth (GI% or GIPRCNT), where numbers from 0 - 100% represent growth inhibition, and numbers from -100% - 0 represent cell death. For example, a value of 40 represents 60% growth inhibition. A value of 0 means no net growth occurred over the course of the experiment. A value of -40 indicates 40% of cells at the beginning of the experiment died by the end of the experiment. A value of -100 means all cells are dead at the end of the experiment.
NCI-60 Human Tumor Cell Lines Screen was performed using the standard one-dose NCI protocol, which is described in more detail at https://dtp.cancer.gov/discovery_development/nci-60/default.htm.
Compounds with GIPRCNT values below 10 were considered active. Activity score was based on GIPRCNT using the following formula: […]
Score is 0 for GIPRCNT values of 100 or above, 50 for GIPRCNT values of 0, and 100 for GIPRCNT values of -100.
For the compound `C=CCn1c(SCC(=O)Nc2ccc(C(=O)/C=C/c3ccccc3)cc2)nnc1-c1c[nH]c2ccccc12`, the growth is 85.4%.
For `COc1ccc(-c2cc(C(=O)N=Nc3c(O)[nH]c4ccc(F)cc34)c3ccccc3n2)cc1` the value was 61.9%.
For `Cc1ccc(-c2ccc(SCC(=O)Nc3ccc(Cl)c(C(F)(F)F)c3)nn2)cc1` the value was -23.5% (active).
Regarding `Cc1ccc2nc(COc3ccc(C(=O)NNC(=S)NC(=O)c4ccccc4)cc3)[nH]c2c1`, the growth is -3.62% (active).
The figure for `CN1C(=O)N(C)C2SC(N/N=C/c3cccs3)=NC21` (stereo not given) is -15.2% (active).
Consider `O=c1c2ccccc2nc(COc2ccccc2)n1/N=C/c1ccc(N2CCOCC2)cc1`, for which the growth is 58.1%.
For `COc1ccc(-c2nc(S(=O)(=O)c3ccc(C)cc3)c(S(=O)(=O)CC(=O)N(C)Cc3ccccc3)o2)cc1` the value was 28.8%; for `C=C1CC[C@H](C(=C)C)[C@H]2C=C(C)C(=O)C3=C(C(=O)[C@@](C)(O)C3)[C@H]12`, -31.1% (active).
For the compound `CC1(C)[C@@H](NCO)CC[C@]2(C)[C@H]3C(=O)C=C4[C@@H]5C[C@](C)(CO)CC[C@]5(C)CC[C@@]4(C)[C@]3(C)CC[C@@H]12`, the growth was 56%.
The figure for `COc1ccc(/C=N/N=C(\C)c2ccc3c(c2)Nc2ccccc2S3)cc1O` is 34.8%; for `O=C(NO)c1ccc(Cn2ccc3c(Nc4ccccc4)ncnc32)cc1` it is -29.4% (active); for `COc1ccc(N(C)c2cc(C#N)nc3ccccc23)cc1/C=C/C(=O)NO` it is -41.9% (active).
Regarding `COc1ccc2nc(Nc3cccc(NC(=O)c4ccc(CN5CCN(C)CC5)c(C(F)(F)F)c4)c3)ccc2c1`, the growth is -37.9% (active).
The figure for `O=[N+]([O-])c1ccc(-c2nc(-c3ccccc3)c(-c3ccccc3)n2-c2ccc(S(=O)(=O)Nc3ncccn3)cc2)cc1` is 42.4%; for `COc1cccc(C(N)=Nc2ccc(OCCCCCCn3cncn3)cc2)c1` it is 13.5%.
On to `CN1C(=O)N(C)C2SC(N/N=C/c3ccccc3F)=NC21` (stereo not given), for which the growth was 30.6%.
For `N#Cc1ccc(-c2nn(-c3ccc(C(=O)O)cc3)cc2CNc2ccc(Cl)cc2)cc1` the value was 67.7%; for `CC(=O)c1cc(C(=O)c2ccc3c(c2)NC(=O)CO3)n2ccc3ccccc3c12`, 69%; for `CONC[C@]1(C)C=C2C(=O)[C@](C)(O)C3(CC3)C(C)=C2[C@H]1O`, -58.3% (active).
With `CCOC(=O)C1=C(N)N(c2ccccc2)C2=C(C(=O)CC(C)(C)C2)C1c1ccc(Cl)cc1` (stereo not given), the growth was 25.6%.
For `O=C(Cn1nc(-c2ccccc2)ccc1=O)NN1C(=O)c2ccccc2C1=O` the value was 91.2%; for `COc1ccc(CN2[C@@H](C(=O)NCc3ccc(C(=O)NO)cc3)Cc3c([nH]c4ccccc34)[C@@H]2C)cc1`, 68.8%.
For `O=C1Nc2cc(-c3ccc(NC(=O)c4cccc([N+](=O)[O-])c4)cc3)ccc2/C1=C/c1ccc[nH]1` the value was 89.5%; for `O=C(c1ccc(Cl)cc1)C1[C@H](c2ccc(Br)cc2)[C@@H](c2ccccc2)NC12C(=O)Nc1ccc(Br)cc12` (stereo not given in full), -85.6% (active).
The figure for `COc1ccc(C(=O)Nc2sc3c(c2C#N)CCC(=O)C3)cc1C(F)(F)F` is -44.7% (active); for `O=C(CSc1nnc(-c2ccc3nc(-c4ccccc4)[nH]c3c2)o1)Nc1ccc(Cl)cc1` it is 38.5%; for `Cc1cc(=O)oc2cc(OCCCCOc3ccc(/C=C/C(=O)Nc4ccc(F)c(Cl)c4)cc3)ccc12` it is 88.7%.
As to `CC1=C(C(=O)OC(C)C)C(c2ccc(O)cc2)NC(=S)N1` (stereo not given), the growth was 97.5%.
In the case of `COc1ccc(CN2[C@H](C(=O)NCc3ccc(C(=O)NO)cc3)Cc3c([nH]c4ccccc34)[C@H]2C2CC2)cc1`, the growth is 84%.
For the compound `COc1ccc([C@H]2C(C(=O)c3ccc(Cl)cc3)C3(N[C@@H]2c2ccccc2)C(=O)Nc2ccc(Cl)cc23)cc1` (stereo not given in full), the growth is -47.1% (active).
For `Cc1ccc(CNC(=O)Cc2ccc3c(c2)CN(C2CCC(=O)NC2=O)C3=O)cc1` (stereo not given) the value was -8.37% (active); for `CC(=O)Nc1ccc(-n2cnc3cc(-c4ccc(O)cc4)ccc32)cc1C`, 29.4%.
For `Cc1ccc(CSc2nc(Cl)c(C#N)c(-c3ccc(F)cc3)n2)cc1` the value was 72.4%; for `COc1ccc2cc([C@H](C)C(=O)NCc3ccccc3)ccc2c1`, -10% (active).
The figure for `CC(=C(c1ccc(OCCN2CCCCC2)cc1)c1ccc(OCCN2CCCCC2)cc1)c1ccccc1` is 51.6%; for `O=C1CCC(N2Cc3cc(NC(=O)COc4ccccc4)ccc3C2=O)C(=O)N1` (stereo not given) it is 37.8%.
`CC(=O)C1=C(C)NC(SCC(=O)Nc2ccc(S(=O)(=O)Nc3cc(C)on3)cc2)=NC1c1ccccc1` (stereo not given): the growth is 103%.
For `CCOC(=O)C1=C(N)N(c2ccc(C)cc2)C2=C(C(=O)CC(C)(C)C2)C1c1ccccc1OC` (stereo not given) the value was 99.7%.
The figure for `CCCCCCCCCCCCCCCCCCCC(=O)NCCc1c[nH]c2ccc(O)cc12` is 96.2%; for `N#Cc1c(NC(=O)c2cccc(C(F)(F)F)c2)sc2c1CCC(O)=C2` it is 18.6%.
